According to PubChem BioAssay (NCI):
About 83,000 compounds went through this panel and 20% of them were active in at least one assay; those are over-represented in the sample as a whole.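 Each cell line was grown in a 96-well plate and treated with one concentration of compound for 48 hours. Values below 10 were considered active.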 A number with no mark means an inactive call. The source made the active and inactive calls.

How the values were obtained:
Assay in all cases: NCI-60 one-dose screen, 48 h (100 = growth as untreated, 0 = no growth, -100 = all killed)
[1] = tested on: HCT-15 colon; details: 10 µM unless noted
[2] = tested on: SNB-75 CNS; details: 10 µM unless noted
[3] = tested on: SNB-19 CNS; details: 10 µM unless noted
[4] = tested on: U251 CNS; details: 10 µM unless noted
[5] = tested on: PC-3 prostate; details: 10 µM unless noted
[6] = tested on: SK-MEL-5 melanoma; details: 10 µM unless noted
[7] = tested on: UACC-62 melanoma; details: 10 µM unless noted
[8] = tested on: LOX IMVI melanoma; details: 10 µM
[9] = tested on: SK-MEL-28 melanoma; details: 10 µM unless noted
[10] = tested on: HT29 colon; details: 10 µM unless noted

Compound	growth [1]	growth [2] [%]	growth [3]	growth [4]	growth [5]	growth [6]	growth [7]	growth [8]	growth [9]	growth [10]
CC(=O)N=c1ccc2nc3c(cc(N)c4ccccc43)oc-2c1	-75.5% (active)	34	-11.1% (active)	-73.7% (active)	2.46% (active)	-100% (active)	-61.2% (active)	-74.3% (active)	-2.3% (active)	
CCCNS(=O)(=O)c1ccc(Cl)cc1	99.6%	93.4	104%			105%		101%	108%	101%
CCCCCCCCCc1ccc(OC(C)=O)cc1	111%	99.4	103%			103%	107%	104%	107%	102%
CCNCC(C)(C)O	104%	79.4	102%		91.5%	97.3%	102%	101%	101%	109%
S=C=Nc1ccc2ccccc2c1	96.6%	94.5	101%			106%	102%	94.2%	111%	105%
COc1cc2c(c(OC)c1OC)-c1ccc(SC)c(=O)cc1[C@@H](NC1OC(CO)C(O)C(O)C1O)CC2 (some centres undefined)	14.8%	24.9	71.5%		15.7%	-18.3% (active)	43.3%	22.3%	61.1%	0.658% (active)
COc1ccc2c(ccc[n+]2C)c1	93.5%	78.3	101%		119%	103%	95.5%	105%	111%	93%
CC(C)(N)CO[C@H]1C[C@H]2CC[C@@]1(C)C2(C)C	90.7%	89.3	103%	96.6%		86.1%	101%	98.6%	94.7%	
O=C(O)c1ccc([N+](=O)[O-])cc1S(=O)(=O)O	106%	118	105%		100%	99.7%	101%	98.1%	103%	
NC(=S)N/N=C/c1ccc(Cl)cc1	103%	103	107%	99.7%	99.6%	99.1%	109%	99.1%	107%	
CCC(=O)C1C(=O)c2ccccc2C1=O	113%	83.1	109%	105%	92.2%	110%	104%	98.1%	120%	
O=C(c1ccccc1O)N1CCCC1	99.2%	88	97.2%	89.8%	84.4%	105%	100%	99.7%	98.5%	
Nc1ccc(F)cc1F	108%	97.1	109%	106%	89.1%		100%	102%	92.7%	
S=c1nc2[nH]c3ccccc3c2n[nH]1	97.3%	103	83.3%	105%	82.3%	90.1%	87.1%	89.6%	91.7%	
Cc1ccc(/C=N/NC(N)=S)s1	109%	91.2	103%	102%	92.2%		102%	101%	113%	
Nc1nc(Cl)cc(Cl)n1	102%	91.4	113%	102%	98.5%	98.8%	107%	92.5%	119%	
Cc1cc2c(C(C)C)c(O)c(O)c(C=Nc3ccccc3[N+](=O)[O-])c2c(O)c1-c1c(C)cc2c(C(C)C)c(O)c(O)c(C=Nc3ccccc3[N+](=O)[O-])c2c1O	80.2%	78	43.9%	54.2%	65.1%	96.2%	96.5%		98.3%	
